PubChem BioAssay (NCATS)
Results filed as inconclusive are left out. Activity calls are given as the source filed them. Calls come from the whole dose curve; as a rule, active = well fitted inhibition curve with a large enough effect; inconclusive = small, poorly fitted or top-dose-only effect; inactive = flat fitted curve, though single readings scatter.

Experiments:
Test in all cases: qHTS profiling for inhibitors of Plasmodium falciparum proliferation (AID 504749); note: nearly all actives have a fitted effect of over 60% in size
Conditions in all cases: P. falciparum in erythrocytes, SYBR Green DNA, 72 h; series mostly up to 28.7 µM
CP260 = tested on: CP260
Summary of the method: (§1)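 SYBR Green fluorescence of parasite DNA, read after lysis and overnight dark incubation, measured growth over 72 h in erythrocyte culture at 0.3% parasitemia and 2.5% hematocrit. Data normalised to DMSO and 0.29 uM artemisinin, with plate-drift correction.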

CP262 = tested on: CP262
Summary of the method: as §1

CP265 = tested on: CP265
Summary of the method: as §1

CP266 = tested on: CP266
Summary of the method: as §1

CP268 = tested on: CP268
Summary of the method: as §1

CP269 = tested on: CP269
Summary of the method: as §1

CP286 = tested on: CP286
Summary of the method: as §1

CP291 = tested on: CP291
Summary of the method: as §1

CP297 = tested on: CP297
Summary of the method: as §1

CP305 = tested on: CP305
Summary of the method: as §1

CP315 = tested on: CP315
Summary of the method: as §1

CP325 = tested on: CP325
Summary of the method: as §1

CP329 = tested on: CP329
Summary of the method: as §1

CP335 = tested on: CP335
Summary of the method: as §1

DFO2036 = tested on: DFO2036
Summary of the method: as §1

DIV14 = tested on: DIV14
Summary of the method: as §1

DIV17 = tested on: DIV17
Summary of the method: as §1

DIV30 = tested on: DIV30
Summary of the method: as §1

ECU = tested on: ECU
Summary of the method: as §1

FAB9 = tested on: FAB9
Summary of the method: as §1

GB4 = tested on: GB4
Summary of the method: as §1

HB3 = tested on: HB3
Summary of the method: as §1

ICS = tested on: ICS
Summary of the method: as §1

JCK = tested on: JCK
Summary of the method: as §1

N140 = tested on: N140
Summary of the method: as §1

P93_24 = tested on: P93_24
Summary of the method: as §1

P94_40 = tested on: P94_40
Summary of the method: as §1

PAD = tested on: PAD
Summary of the method: as §1

PC26 = tested on: PC26
Summary of the method: as §1

PC49 = tested on: PC49
Summary of the method: as §1

SC27B = tested on: SC27B
Summary of the method: as §1

TAB109 = tested on: TAB109
Summary of the method: as §1

TAB113 = tested on: TAB113
Summary of the method: as §1

TAB165 = tested on: TAB165
Summary of the method: as §1

W2 = tested on: W2
Summary of the method: as §1

Measured: Potency
Potency is the fitted concentration of half-maximal effect.

O=C(O)[C@@H](S)[C@H](S)C(=O)O
active: CP260 5.01 µM | CP262 6.75 µM | CP265 8.91 µM | CP266 9.53 µM | CP268 13.5 µM | CP269 6.75 µM | CP286 7.08 µM | CP291 12 µM | CP297 15.1 µM | CP305 7.57 µM | CP315 15.1 µM | CP325 9.53 µM | CP329 10.7 µM | CP335 6.75 µM | DFO2036 8.91 µM | DIV14 8.49 µM | DIV17 13.5 µM | DIV30 6.75 µM | ECU 11.2 µM | FAB9 11.2 µM | GB4 13.5 µM | HB3 10 µM | ICS 8.91 µM | JCK 11.2 µM | N140 7.94 µM | P93_24 4.47 µM | P94_40 4.47 µM | PAD 8.91 µM | PC26 8.49 µM | PC49 11.2 µM | SC27B 11.2 µM | TAB109 5.62 µM | TAB113 11.2 µM | TAB165 11.2 µM | W2 3.38 µM
